# Reference: PMC7862700, “An all-to-all approach to the identification of sequence-specific readers for epigenetic DNA modifications on cytosine”
# Legend:
# Assay in all cases: DAPPL (digital affinity profiling via proximity ligation, sequencing); 10 mM Tris-HCl pH 7.5, 50 mM NaCl, 1 mM DTT, 4% glycerol, room temperature, 30 min; GST-TFs on glutathione beads, 16-mer random dsDNA library, 0.1% formaldehyde crosslink after washing; high values mean tight binding
# [1] = biological target: T1, FLI1 (Homo sapiens, UniProt Q01543 1-452); settings: protein: recombinant; tags: N-terminal GST; dsDNA, one strand shown
# T1 sequence: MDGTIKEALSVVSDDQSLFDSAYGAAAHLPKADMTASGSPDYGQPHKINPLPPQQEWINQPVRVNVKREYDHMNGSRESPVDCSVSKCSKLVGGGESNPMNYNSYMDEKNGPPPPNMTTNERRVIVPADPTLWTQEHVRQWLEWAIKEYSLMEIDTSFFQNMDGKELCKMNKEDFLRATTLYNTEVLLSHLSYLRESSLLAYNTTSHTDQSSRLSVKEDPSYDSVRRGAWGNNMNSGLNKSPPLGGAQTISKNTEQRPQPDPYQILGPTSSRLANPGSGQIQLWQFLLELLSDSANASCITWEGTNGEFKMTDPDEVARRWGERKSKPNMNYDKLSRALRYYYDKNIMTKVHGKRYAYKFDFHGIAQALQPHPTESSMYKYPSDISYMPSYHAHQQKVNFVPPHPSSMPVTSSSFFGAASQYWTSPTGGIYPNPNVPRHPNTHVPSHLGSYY
# Summary of the method: (§1)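 GST fusions of human transcription factors were expressed in yeast and captured with glutathione beads. Once given DNA barcodes and pooled alongside a tag-only sample, they were incubated for 30 min at room temperature with 200 nmole of a random double-stranded 16-mer DNA library in Tris/NaCl/DTT/glycerol buffer, then washed, crosslinked (0.1% formaldehyde), proximity-ligated, PCR-amplified and sequenced on an Illumina NextSeq500. The binding signal of each hexamer is its read frequency for a factor divided by its frequency for the tag-only sample.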
# [2] = biological target: T2, ELK1 (Homo sapiens, UniProt P19419 1-428); settings: protein: recombinant; tags: N-terminal GST; dsDNA, one strand shown
# T2 sequence: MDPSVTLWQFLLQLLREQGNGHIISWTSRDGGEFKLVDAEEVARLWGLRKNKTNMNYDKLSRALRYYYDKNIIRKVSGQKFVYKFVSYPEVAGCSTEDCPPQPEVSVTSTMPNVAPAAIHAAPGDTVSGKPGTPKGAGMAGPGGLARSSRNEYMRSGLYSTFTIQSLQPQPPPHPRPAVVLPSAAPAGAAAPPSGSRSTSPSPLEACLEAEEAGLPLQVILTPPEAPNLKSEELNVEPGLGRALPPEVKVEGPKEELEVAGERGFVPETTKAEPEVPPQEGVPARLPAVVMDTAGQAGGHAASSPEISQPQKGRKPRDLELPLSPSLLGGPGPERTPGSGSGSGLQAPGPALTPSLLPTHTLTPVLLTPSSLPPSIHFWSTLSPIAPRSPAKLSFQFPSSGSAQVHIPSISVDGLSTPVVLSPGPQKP
# Summary of the method: as §1
# [3] = biological target: T3, GABPA (Homo sapiens, UniProt Q06546 1-454); settings: protein: recombinant; tags: N-terminal GST; dsDNA, one strand shown
# T3 sequence: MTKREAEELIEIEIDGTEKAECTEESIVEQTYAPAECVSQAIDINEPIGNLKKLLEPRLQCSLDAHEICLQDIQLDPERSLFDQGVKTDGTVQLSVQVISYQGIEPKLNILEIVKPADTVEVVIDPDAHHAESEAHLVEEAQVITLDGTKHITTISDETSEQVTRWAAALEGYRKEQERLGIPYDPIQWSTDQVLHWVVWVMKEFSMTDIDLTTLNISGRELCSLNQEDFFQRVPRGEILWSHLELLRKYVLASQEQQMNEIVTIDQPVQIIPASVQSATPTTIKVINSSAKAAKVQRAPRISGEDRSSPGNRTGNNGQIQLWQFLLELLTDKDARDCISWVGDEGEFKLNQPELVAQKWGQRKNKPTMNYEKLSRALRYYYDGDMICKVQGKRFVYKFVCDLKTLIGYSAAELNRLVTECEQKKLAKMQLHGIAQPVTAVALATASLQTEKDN
# Summary of the method: as §1
# [4] = biological target: T4, ERG (Homo sapiens, UniProt P11308 1-479); settings: protein: recombinant; tags: N-terminal GST; dsDNA, one strand shown
# T4 sequence: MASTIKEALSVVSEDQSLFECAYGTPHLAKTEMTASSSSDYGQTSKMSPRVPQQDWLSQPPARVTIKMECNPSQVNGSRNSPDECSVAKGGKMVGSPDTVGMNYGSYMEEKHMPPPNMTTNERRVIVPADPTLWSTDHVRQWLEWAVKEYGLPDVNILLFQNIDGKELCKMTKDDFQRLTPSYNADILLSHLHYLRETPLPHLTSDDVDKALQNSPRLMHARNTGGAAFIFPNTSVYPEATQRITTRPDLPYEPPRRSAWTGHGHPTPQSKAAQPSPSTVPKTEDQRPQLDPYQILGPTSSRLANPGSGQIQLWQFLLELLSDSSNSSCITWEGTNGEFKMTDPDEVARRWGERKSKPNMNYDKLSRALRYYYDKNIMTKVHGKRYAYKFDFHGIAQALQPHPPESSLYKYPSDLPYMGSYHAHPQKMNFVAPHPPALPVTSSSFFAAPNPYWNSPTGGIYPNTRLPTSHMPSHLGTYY
# Summary of the method: as §1
# [5] = biological target: ELF1 (Homo sapiens, UniProt P32519 1-619); settings: protein: recombinant; tags: N-terminal GST; dsDNA, one strand shown
# ELF1, sequence (P32519 whole entry): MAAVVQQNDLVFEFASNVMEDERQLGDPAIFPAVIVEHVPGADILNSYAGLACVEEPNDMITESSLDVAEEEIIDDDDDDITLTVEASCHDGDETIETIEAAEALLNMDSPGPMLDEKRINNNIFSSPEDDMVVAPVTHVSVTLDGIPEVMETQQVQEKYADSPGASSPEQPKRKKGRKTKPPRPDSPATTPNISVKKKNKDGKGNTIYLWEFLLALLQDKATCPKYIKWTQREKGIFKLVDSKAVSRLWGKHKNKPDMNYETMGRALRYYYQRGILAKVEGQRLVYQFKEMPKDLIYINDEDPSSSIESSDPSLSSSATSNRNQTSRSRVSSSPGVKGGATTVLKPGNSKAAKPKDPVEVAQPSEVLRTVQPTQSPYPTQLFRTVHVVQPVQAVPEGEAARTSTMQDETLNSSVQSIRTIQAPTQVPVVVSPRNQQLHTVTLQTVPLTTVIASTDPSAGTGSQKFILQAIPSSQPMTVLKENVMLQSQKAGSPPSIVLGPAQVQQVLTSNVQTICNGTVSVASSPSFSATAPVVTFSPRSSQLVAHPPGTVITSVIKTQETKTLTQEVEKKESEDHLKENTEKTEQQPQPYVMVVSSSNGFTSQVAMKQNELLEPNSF
# Summary of the method: as §1
# [6] = biological target: T5, EHF (Homo sapiens, UniProt Q9NZC4 1-300); settings: protein: recombinant; tags: N-terminal GST; dsDNA, one strand shown
# T5 sequence: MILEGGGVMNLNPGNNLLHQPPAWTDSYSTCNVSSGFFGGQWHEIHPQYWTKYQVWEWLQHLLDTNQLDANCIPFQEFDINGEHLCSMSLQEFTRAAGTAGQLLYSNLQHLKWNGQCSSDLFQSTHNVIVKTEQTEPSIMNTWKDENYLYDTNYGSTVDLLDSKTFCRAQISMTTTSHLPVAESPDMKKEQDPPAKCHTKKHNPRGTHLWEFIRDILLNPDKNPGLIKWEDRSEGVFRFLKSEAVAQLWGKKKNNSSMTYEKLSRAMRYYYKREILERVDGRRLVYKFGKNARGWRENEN
# Summary of the method: as §1
# [7] = biological target: SPI1 (Homo sapiens, UniProt P17947 1-270); settings: protein: recombinant; tags: N-terminal GST; dsDNA, one strand shown
# Summary of the method: as §1
# [8] = biological target: SPIB (Homo sapiens, UniProt Q01892 1-262); settings: protein: recombinant; tags: N-terminal GST; dsDNA, one strand shown
# SPIB, sequence (Q01892 whole entry): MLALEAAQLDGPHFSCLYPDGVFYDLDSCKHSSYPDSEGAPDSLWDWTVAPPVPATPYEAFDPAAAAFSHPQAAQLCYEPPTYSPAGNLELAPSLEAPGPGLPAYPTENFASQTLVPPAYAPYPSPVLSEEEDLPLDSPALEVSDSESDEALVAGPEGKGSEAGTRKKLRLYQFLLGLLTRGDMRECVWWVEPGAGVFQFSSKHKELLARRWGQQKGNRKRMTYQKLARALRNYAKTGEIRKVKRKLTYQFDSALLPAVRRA
# Summary of the method: as §1
# [9] = biological target: T6, ELK3 (Homo sapiens, UniProt P41970 1-407); settings: protein: recombinant; tags: N-terminal GST; dsDNA, one strand shown
# T6 sequence: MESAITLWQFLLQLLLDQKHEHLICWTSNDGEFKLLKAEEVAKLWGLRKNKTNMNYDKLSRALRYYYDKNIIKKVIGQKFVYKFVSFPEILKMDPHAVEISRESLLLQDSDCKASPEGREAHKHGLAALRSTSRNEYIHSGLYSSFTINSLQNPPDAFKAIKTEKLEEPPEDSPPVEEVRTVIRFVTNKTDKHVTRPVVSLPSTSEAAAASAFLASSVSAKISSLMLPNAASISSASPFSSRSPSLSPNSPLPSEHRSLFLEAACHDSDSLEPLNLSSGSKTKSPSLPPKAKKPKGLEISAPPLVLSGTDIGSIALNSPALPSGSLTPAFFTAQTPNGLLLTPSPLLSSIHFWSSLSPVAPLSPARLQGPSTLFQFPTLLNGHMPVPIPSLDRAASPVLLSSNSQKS
# Summary of the method: as §1
# [10] = biological target: T7, FEV (Homo sapiens, UniProt Q99581 1-238); settings: protein: recombinant; tags: N-terminal GST; dsDNA, one strand shown
# T7 sequence: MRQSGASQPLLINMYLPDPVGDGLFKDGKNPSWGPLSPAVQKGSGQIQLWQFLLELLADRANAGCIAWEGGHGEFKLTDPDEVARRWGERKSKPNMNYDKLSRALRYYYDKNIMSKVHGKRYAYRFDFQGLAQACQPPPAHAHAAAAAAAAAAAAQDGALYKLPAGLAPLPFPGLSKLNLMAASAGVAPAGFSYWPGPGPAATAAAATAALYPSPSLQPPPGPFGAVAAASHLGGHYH
# Summary of the method: as §1
# [11] = biological target: ETV5 (Homo sapiens, UniProt P41161 1-510); settings: protein: recombinant; tags: N-terminal GST; dsDNA, one strand shown
# ETV5, sequence (P41161 whole entry): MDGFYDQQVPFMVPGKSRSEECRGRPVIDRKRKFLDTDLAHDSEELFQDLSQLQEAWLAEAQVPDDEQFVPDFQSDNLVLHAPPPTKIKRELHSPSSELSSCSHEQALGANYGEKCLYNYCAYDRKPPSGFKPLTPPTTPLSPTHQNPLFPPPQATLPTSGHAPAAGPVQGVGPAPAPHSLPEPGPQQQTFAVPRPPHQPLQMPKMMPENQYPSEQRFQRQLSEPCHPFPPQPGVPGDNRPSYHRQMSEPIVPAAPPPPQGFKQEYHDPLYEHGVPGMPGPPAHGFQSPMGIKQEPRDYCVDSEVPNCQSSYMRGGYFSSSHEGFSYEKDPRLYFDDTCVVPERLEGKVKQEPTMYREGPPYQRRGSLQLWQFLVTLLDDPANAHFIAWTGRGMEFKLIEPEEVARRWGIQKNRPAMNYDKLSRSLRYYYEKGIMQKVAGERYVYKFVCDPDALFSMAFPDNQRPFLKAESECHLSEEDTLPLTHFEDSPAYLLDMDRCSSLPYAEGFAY
# Summary of the method: as §1
# [12] = biological target: HSF1 (Homo sapiens, UniProt Q00613 1-529); settings: protein: recombinant; tags: N-terminal GST; chain copies: 3; dsDNA, one strand shown
# HSF1, sequence (Q00613 whole entry): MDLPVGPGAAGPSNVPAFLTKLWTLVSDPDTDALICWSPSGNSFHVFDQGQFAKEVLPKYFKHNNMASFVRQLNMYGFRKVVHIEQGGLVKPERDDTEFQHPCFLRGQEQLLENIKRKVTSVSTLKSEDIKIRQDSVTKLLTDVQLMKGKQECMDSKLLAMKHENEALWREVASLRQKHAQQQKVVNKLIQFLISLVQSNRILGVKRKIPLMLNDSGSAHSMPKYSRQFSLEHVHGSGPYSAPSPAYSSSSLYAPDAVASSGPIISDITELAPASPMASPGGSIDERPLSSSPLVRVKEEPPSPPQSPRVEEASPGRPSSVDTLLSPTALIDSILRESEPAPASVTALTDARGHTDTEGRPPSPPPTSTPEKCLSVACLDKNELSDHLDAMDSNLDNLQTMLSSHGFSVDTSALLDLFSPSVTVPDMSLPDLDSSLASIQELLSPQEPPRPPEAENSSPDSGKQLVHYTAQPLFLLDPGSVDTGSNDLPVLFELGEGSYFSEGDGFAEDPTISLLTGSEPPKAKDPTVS
# Summary of the method: as §1
# [13] = biological target: T8, SPIC (Homo sapiens, UniProt Q8N5J4 1-248); settings: protein: recombinant; tags: N-terminal GST; dsDNA, one strand shown
# T8 sequence: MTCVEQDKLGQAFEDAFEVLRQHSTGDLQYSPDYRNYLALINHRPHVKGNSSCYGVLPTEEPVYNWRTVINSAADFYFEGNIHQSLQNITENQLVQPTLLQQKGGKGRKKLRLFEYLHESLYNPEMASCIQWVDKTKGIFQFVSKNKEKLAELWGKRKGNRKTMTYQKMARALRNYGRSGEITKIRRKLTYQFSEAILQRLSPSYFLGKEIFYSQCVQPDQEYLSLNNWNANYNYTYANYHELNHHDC
# Summary of the method: as §1
# [14] = biological target: ELF4 (Homo sapiens, UniProt Q99607 1-663); settings: protein: recombinant; tags: N-terminal GST; dsDNA, one strand shown
# ELF4, sequence (Q99607 whole entry): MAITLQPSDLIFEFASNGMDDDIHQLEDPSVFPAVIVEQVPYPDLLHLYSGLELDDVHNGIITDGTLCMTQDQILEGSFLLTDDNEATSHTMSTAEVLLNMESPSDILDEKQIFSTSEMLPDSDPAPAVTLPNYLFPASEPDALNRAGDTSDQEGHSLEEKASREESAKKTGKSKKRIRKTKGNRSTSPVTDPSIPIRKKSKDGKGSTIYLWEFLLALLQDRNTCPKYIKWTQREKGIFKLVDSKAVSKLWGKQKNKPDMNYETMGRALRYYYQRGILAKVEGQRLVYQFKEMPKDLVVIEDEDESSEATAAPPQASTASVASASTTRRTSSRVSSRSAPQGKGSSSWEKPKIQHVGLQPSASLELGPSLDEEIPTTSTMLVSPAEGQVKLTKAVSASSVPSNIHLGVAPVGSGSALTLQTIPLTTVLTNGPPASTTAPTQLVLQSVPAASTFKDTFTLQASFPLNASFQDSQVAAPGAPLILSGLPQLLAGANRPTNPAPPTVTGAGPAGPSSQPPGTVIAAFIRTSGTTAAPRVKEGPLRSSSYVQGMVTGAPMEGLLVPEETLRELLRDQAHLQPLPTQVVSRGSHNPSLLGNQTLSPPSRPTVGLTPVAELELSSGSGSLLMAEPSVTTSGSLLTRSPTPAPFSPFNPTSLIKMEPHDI
# Summary of the method: as §1
# [15] = biological target: T9, ELK4 (Homo sapiens, UniProt P28324-2 1-405); settings: protein: recombinant; tags: N-terminal GST; dsDNA, one strand shown
# T9 sequence: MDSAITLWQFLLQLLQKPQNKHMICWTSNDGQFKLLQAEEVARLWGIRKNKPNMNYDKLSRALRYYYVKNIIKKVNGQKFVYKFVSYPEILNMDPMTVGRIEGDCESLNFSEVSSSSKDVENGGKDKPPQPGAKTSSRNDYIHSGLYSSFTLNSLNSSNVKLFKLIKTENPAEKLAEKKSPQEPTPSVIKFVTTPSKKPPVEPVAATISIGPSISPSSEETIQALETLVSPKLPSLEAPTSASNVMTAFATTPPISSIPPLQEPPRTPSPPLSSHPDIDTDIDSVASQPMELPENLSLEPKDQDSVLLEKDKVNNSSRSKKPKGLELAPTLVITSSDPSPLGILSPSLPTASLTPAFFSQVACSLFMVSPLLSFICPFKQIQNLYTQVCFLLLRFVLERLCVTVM
# Summary of the method: as §1
# [16] = biological target: T10, ETV2 (Homo sapiens, UniProt O00321 1-342); settings: protein: recombinant; tags: N-terminal GST; dsDNA, one strand shown
# T10 sequence: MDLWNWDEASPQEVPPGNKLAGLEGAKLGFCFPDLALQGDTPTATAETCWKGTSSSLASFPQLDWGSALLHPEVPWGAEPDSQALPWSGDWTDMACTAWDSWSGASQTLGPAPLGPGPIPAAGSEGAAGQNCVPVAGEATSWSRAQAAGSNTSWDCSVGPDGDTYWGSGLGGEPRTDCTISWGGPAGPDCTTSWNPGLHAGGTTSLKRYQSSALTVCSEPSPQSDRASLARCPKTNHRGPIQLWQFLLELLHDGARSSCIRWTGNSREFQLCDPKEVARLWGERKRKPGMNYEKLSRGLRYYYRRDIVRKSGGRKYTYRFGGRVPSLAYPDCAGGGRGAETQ
# Summary of the method: as §1
# [17] = biological target: T11, ELF3 (Homo sapiens, UniProt P78545 1-371); settings: protein: recombinant; tags: N-terminal GST; dsDNA, one strand shown
# T11 sequence: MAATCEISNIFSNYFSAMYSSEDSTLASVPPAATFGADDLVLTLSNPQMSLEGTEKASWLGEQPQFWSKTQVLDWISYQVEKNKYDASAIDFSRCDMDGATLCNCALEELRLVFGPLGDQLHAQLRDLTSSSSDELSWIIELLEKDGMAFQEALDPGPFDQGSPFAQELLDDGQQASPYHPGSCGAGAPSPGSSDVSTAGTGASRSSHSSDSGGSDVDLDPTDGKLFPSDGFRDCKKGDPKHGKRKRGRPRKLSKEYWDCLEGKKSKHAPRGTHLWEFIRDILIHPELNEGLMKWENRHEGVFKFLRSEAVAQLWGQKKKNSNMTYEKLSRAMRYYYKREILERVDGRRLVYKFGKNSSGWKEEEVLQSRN
# Summary of the method: as §1
# [18] = biological target: CRX (Homo sapiens, UniProt O43186 1-299); settings: protein: recombinant; tags: N-terminal GST; dsDNA, one strand shown
# CRX, sequence (O43186 whole entry): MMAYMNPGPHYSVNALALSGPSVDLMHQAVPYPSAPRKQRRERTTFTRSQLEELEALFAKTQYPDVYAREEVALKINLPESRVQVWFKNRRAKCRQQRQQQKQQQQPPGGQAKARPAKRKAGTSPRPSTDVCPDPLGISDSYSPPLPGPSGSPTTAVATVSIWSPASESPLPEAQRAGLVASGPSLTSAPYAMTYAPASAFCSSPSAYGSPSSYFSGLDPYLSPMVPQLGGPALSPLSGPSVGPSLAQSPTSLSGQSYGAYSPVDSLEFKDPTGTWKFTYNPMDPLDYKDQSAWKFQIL
# Summary of the method: as §1
# [19] = biological target: ETV1 (Homo sapiens, UniProt P50549 1-477); settings: protein: recombinant; tags: N-terminal GST; dsDNA, one strand shown
# ETV1, sequence (P50549 whole entry): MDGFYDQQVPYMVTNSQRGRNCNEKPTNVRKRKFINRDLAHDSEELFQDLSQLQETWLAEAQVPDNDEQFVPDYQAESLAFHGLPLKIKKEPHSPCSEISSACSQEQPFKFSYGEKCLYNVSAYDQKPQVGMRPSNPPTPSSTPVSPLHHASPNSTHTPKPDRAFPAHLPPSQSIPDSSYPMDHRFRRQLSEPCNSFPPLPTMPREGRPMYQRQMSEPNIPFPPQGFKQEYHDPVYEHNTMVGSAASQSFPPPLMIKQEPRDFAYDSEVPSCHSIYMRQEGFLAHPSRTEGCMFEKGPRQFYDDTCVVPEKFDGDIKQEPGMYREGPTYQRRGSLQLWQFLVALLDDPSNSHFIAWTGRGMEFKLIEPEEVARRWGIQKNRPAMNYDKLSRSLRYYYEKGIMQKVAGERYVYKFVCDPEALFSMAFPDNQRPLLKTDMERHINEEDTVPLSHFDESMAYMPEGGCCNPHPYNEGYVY
# Summary of the method: as §1
sequence,measurement,setting,value
TCATTT,binding signal,[1],"1.36 fold enrichment (6-mer frequency, TF over GST control)"
same,binding signal,[2],"1.33 fold enrichment (6-mer frequency, TF over GST control)"
same,binding signal,[3],"1.19 fold enrichment (6-mer frequency, TF over GST control)"
same,binding signal,[4],"1.35 fold enrichment (6-mer frequency, TF over GST control)"
same,binding signal,[5],"1.25 fold enrichment (6-mer frequency, TF over GST control)"
same,binding signal,[6],"1.36 fold enrichment (6-mer frequency, TF over GST control)"
same,binding signal,[7],"1.5 fold enrichment (6-mer frequency, TF over GST control)"
same,binding signal,[8],"1.34 fold enrichment (6-mer frequency, TF over GST control)"
same,binding signal,[9],"1.16 fold enrichment (6-mer frequency, TF over GST control)"
same,binding signal,[10],"1.38 fold enrichment (6-mer frequency, TF over GST control)"
same,binding signal,[11],"1.4 fold enrichment (6-mer frequency, TF over GST control)"
same,binding signal,[12],"1.14 fold enrichment (6-mer frequency, TF over GST control)"
same,binding signal,[13],"1.41 fold enrichment (6-mer frequency, TF over GST control)"
same,binding signal,[14],"1.34 fold enrichment (6-mer frequency, TF over GST control)"
same,binding signal,[15],"1.37 fold enrichment (6-mer frequency, TF over GST control)"
same,binding signal,[16],"1.5 fold enrichment (6-mer frequency, TF over GST control)"
same,binding signal,[17],"1.24 fold enrichment (6-mer frequency, TF over GST control)"
same,binding signal,[18],"1.16 fold enrichment (6-mer frequency, TF over GST control)"
same,binding signal,[19],"1.41 fold enrichment (6-mer frequency, TF over GST control)"
